# Data taken from PubChem BioAssay AID463173 (ICCB-Longwood Screening Facility, Harvard Medical School, 2010).
# Screen size: about 52,000 compounds; about 4,300 (8.3%) were called active. Many of the other results were omitted from the sample, so actives are more common in it than they were. Unmarked numbers belong to inactive results. No stated cut-off is given here; in the data, active means survival mostly below about 52% (no sharp cut-off); inactive means mostly above about 56%.
# System: DeltatarO mutant
# Experiment: S. aureus survival, RN4220 and DeltatarO strains – OD600, teichoic acid synthesis inhibitors, primary screen (AID 463173)
# Conditions: S. aureus RN4220 wild type/DeltatarO growth, OD600, 18 h, hits give low values, screened at 18.75 µg/mL (by protocol)
row,SMILES,survival
1,CCOc1ccc(NC(=O)c2cc(=O)c3ccc(C)c(C)c3o2)cc1,60%
2,COc1ccc(-c2noc(COc3cc(C)ccc3C)n2)cc1OC,-5% (active)
3,COC(=O)c1cc2oc(C)cc2n1CC(=O)Nc1cc(Cl)ccc1OC,77%
4,COc1ccc(Cl)cc1NC(=O)N1CCC(CN2CCc3ccccc3C2)CC1,109%
5,CCOc1ccc(NC(=O)CN(c2ccc(Cl)cc2C)S(=O)(=O)c2ccccc2)cc1,45% (active)
6,CN1CC(=O)Nc2cc(C(=O)O)ccc21,87%
7,CCN(CC)S(=O)(=O)c1ccc(-c2nnc(SCC(=O)N3CCCC3)n2CC)cc1,103%
8,CCOc1cc(CNc2ccc(O)cc2)ccc1OCc1ccc(Cl)cc1,53%
9,CC1=C(C(=O)NCc2cccc(F)c2)C2(CCCCCC2)OC1=O,55%
10,Cc1ccsc1CN1CCc2nc(Nc3ccccc3)ncc2C1,61%
11,CCc1ccc(CNC(=O)c2ccc(-c3nc(CS(=O)(=O)c4ccccc4)c(C)o3)cc2)cc1,54%
12,CCCNC(=O)C1CCN(C(=O)N2CC(C)Oc3ccccc32)CC1 (centres undefined),65%
13,COC(=O)c1sc(-c2ccccc2)cc1NC(=O)c1cccc(F)c1,94%
14,CCn1cc(C(=O)NCc2ccc(F)cc2)c(=O)c2cc(S(=O)(=O)N(C)C)ccc21,81%
15,Cc1ccc(CN2C(=O)c3ccccc3Sc3ccc(C(=O)NC4CCCCC4)cc32)cc1,100%
16,Cc1ccc(Cl)cc1-n1c(=O)cc(N2CCN(c3ccc(F)cc3)CC2)[nH]c1=O,70%
17,Cc1ccc(CNC(=O)CSc2ncc(S(=O)(=O)c3ccc(Br)cc3)c(=O)[nH]2)cc1,125%
18,Cc1cccc(NC(=O)c2c(C)cc(C)nc2SCC(=O)Nc2c(C)cc(C)cc2C)c1,52%
19,CC1CCCN(S(=O)(=O)c2cc(C(=O)NCCc3ccccc3)n(C)c2)C1 (centres undefined),73%
20,COc1ccc(N2C(=O)CSC23C(=O)N(CC(=O)NC2CCCCC2)c2ccccc23)cc1 (centres undefined),83%
21,COCCn1c(=NC(=O)c2ccc3c(c2)OCCO3)sc2cc(C(=O)OC)ccc21,86%
22,COc1ccc(-c2ccc(CCC(=O)O)n2CC(=O)Nc2cccc(Cl)c2C)cc1,46%
23,CCc1ccc(-n2c(=O)c3cccnc3n2CC(=O)NCc2ccc(F)cc2)cc1,94%
24,Cc1ccc2nc(SCC(=O)Nc3ccc(C#N)cc3)[nH]c2c1,64% (active)

row,SMILES,survival
1,CCN(C(=O)c1cc2c(Cl)nc3ccc(C)cc3c2s1)c1cc(OC)ccc1OC,61%
2,CC(C)c1cc(C(=O)NC(C)c2ccccc2)no1 (centres undefined),50%
3,Cn1c(SCc2ccccc2)nnc1-c1ccccc1,93%
4,CCc1cccc(NC(=O)c2ccc(CN3C(=O)C(C)=C(c4ccc(OC)cc4)S3(=O)=O)cc2)c1,71%
5,Cc1ccc(C(C)C)c(OCCCn2c(=O)oc3ccccc32)c1,-3% (active)
6,CCOC(=O)c1cc(OC(=O)c2cccc(C)c2)n(-c2ccccc2)n1,59%
7,Cc1ccc(N(C)C(=O)c2sc3nc4n(c(=O)c3c2C)CCCC4)cc1C,64%
8,COc1ccc(-c2nc(C)c(CCNC(=O)c3cccc(C)c3)s2)cc1OC,86%
9,Cc1ccc2[nH]c(=O)c3cc(C(=O)N(CCCOC(C)C)Cc4ccco4)sc3c2c1,56% (active)
10,CCc1cccc(NC(=O)c2cc3c(s2)-c2ccccc2OC3)c1,83%
11,COc1ccc(-c2cn3c(c2C)-c2ccc(C)n2CC3)cc1,91%
12,CCN(CC)c1nn2c(=O)c(C(=O)NCc3ccc(OC)cc3OC)cnc2s1,75%
13,CCOC(=O)/C(C#N)=C\c1ccc(Br)s1,93%
14,CCCCCN1C(C(=O)c2ccccc2)=C(OC(=O)CC)c2ccccc2S1(=O)=O,-4% (active)
15,CCCCn1c(SCC(=O)c2ccccc2)nc2sc3c(c2c1=O)CCCC3,44% (active)
16,COc1ccccc1/C=C/c1nc(C#N)c(NCc2ccccc2)o1,83%
17,O=C(c1cc2c(s1)-c1ccccc1OC2)N1CCN(c2ccc(F)cc2)CC1,59%
18,CC1CN(C(=O)CCC(=O)NCc2ccc(F)cc2)c2cc(Cl)ccc2O1 (centres undefined),80%
19,CC(=O)N1CCc2nc3sc(C(=O)Nc4ccc(Cl)cc4F)c(N)c3c(C(F)(F)F)c2C1,75%
20,Cc1[nH]c2c(C)cccc2c1CCNC(=O)c1cc2ccccc2oc1=O,86%
21,O=C(NCCc1ccccc1)c1ccc(Cn2c(SCc3ccc(F)cc3)nc3cccnc32)cc1,95%
22,CCc1ccccc1N(CC)C(=O)c1cc2c(s1)-c1ccccc1SC2,-1% (active)
23,Cc1cc(C)cc(NC(=O)CN(c2cc(C(F)(F)F)ccc2Cl)S(=O)(=O)c2ccccc2)c1,79%
24,COc1ccc(OCCCCn2c(-c3ccc(Cl)cc3)nc3ccccc3c2=O)cc1,34% (active)

row,SMILES,survival
1,COc1ccc(CCNc2nc(-c3ccccc3OC)cc(C(F)(F)F)n2)cc1OC,-8% (active)
2,Nc1nc(OC(C(F)(F)F)C(F)(F)F)nc(OC(C(F)(F)F)C(F)(F)F)n1,13% (active)
3,Cc1noc(/C=C/c2ccccc2F)c1S(=O)(=O)N1CCC(C(=O)NCc2ccco2)CC1,107%
4,COc1cccc(CNC(=O)c2ccc3oc(=O)n(Cc4ccccc4)c3c2)c1,-1% (active)
5,COc1ccc(CN(C)c2ccc(-c3nc(-c4ccccc4)no3)cc2[N+](=O)[O-])cc1,71%
6,Cn1c(C(=O)N2CCCC(C(=O)N3CCN(c4ccccc4)CC3)C2)cc2sccc21 (centres undefined),89%
7,CC(CNC(=O)CCc1cn(Cc2ccccc2Cl)c2ccccc12)c1ccccc1 (centres undefined),66%
8,O=S(=O)(c1ccccc1)N1CCC(n2cnc3ccccc32)CC1,78%
9,COc1cccc(NC(=O)CN2C(=O)c3cccnc3Oc3ccc(Cl)cc32)c1,80%
10,CCn1c(=O)c2cc(C(=O)N3CCN(c4cccc(OC)c4)CC3)sc2c2ccccc21,53% (active)
11,CCOc1ccc(-c2c(C)nn3c(-c4ccccc4)c(C(=O)NCCOC)cnc23)cc1OCC,-5% (active)
12,COc1ccc(-c2nc3cc(NC(=O)c4cc5ccccc5o4)ccc3o2)cc1,62%
13,O=C(Nc1ccc(F)c(Cl)c1)N1CCC2(CC1)Oc1ccccc1C(=O)N2Cc1ccccc1F,55%
14,Cc1c(NC(=O)c2cc([N+](=O)[O-])ccc2N2CCOCC2)cccc1-c1nc2ccccc2o1,50%
15,CCOC(=O)c1oc2ccccc2c1CN(C)CCc1ccccc1,70%
16,COc1cc(OC)c(NC(=O)C(C)n2nc(-c3ccc(C)c(C)c3)ccc2=O)cc1Cl (centres undefined),64%
17,CCOC(=O)c1ccc(N2C(=O)c3n[nH]c(C)c3C2c2cccc(Br)c2)cc1 (centres undefined),8% (active)
18,CC(C)c1ccc(C2=CC(c3cccc(Cl)c3)n3ncnc3N2)cc1 (centres undefined),-1% (active)
19,N#CC1(Nc2ccccc2Cl)C(=O)Nc2ccccc21 (centres undefined),69%
20,CCCCOC(=O)c1c(C)oc2ccc(NS(=O)(=O)c3ccc(F)cc3C)cc12,10% (active)
21,CCn1c(C(=O)NCc2cc(Br)ccc2OC)cc2oc3ccccc3c21,67%
22,COc1ccc(Cn2c(CCC(=O)Nc3ccc(OC)c(Cl)c3)nc3cccnc32)cc1,113%
23,CCOc1ccc(CCNC(=O)c2ccc3c(c2)c(C)c(C)n3Cc2ccccc2)cc1OCC,83%
24,Cc1nc2nc(SCC(=O)Nc3cccc(Cl)c3)nn2c(C)c1Cc1ccccc1,85%

row,SMILES,survival
1,COc1ccc(-n2nc(C(=O)NCCc3cccc(C)c3)c3c4ccccc4n(C)c3c2=O)cc1Cl,89%
2,Cc1cc(C)cc(NC(=O)N2CCN(c3cc(-c4noc(C)n4)ccc3C)CC2)c1,87%
3,COc1ccc(S(=O)(=O)Nc2cc(-c3cn4ccccc4n3)ccc2C)cc1,102%
4,CCOC(=O)c1ccccc1NC(=O)N(Cc1ccc(C)cc1)Cc1cccn1-c1nnc(N2CCCC2=O)s1,118%
5,OC1(C#Cc2ccccc2)CCCCC1,104%
6,Cc1cc(C)cc(NC(=O)Cn2c(=O)n(C(C)C)c(=O)c3oc4ccccc4c32)c1,48%
7,CCN1CCc2c(sc(NC(=O)c3ccc(S(=O)(=O)N(C)C4CCCCC4)cc3)c2C(N)=O)C1,80%
8,Cc1cc(O)c(C(c2ccccc2Cl)N2CCCCC2)c(=O)n1Cc1ccco1 (centres undefined),76%
9,COCCn1ccc2c(OCC(=O)Nc3cccc(OC)c3)cccc2c1=O,92%
10,COCCNC(=O)c1cnc2sc(N3CCC(C)CC3)nn2c1=O,86%
11,O=[N+]([O-])c1cc(-c2nc(-c3ccccc3)no2)ccc1NC1CCCCC1,75%
12,Cc1cccc(NC(=O)Cn2c(=O)n(CCCCCC(=O)NCc3ccccc3)c(=O)c3sccc32)c1,62%
13,CCN(CC)C(=O)c1sc2c(c1C)c(=O)n(CCc1ccccc1)c(=O)n2Cc1ccc(F)cc1Cl,89%
14,Cc1cc(C)nc(SCc2noc(-c3ccc(Cl)cc3)n2)n1,97%
15,CC(C)NC(=O)Cn1ncn2c(cc3cc(F)ccc32)c1=O,82%
16,CCOc1ccc(C(=O)CSc2nc3c(c(=O)n(C)c(=O)n3C)n2C(C)C)cc1,77%
17,CCCCn1c(COc2cccc(OC)c2)nc2ccccc21,57%
18,COc1ccc(-n2c(/C=C/c3cccc4ccccc34)nc3ccccc3c2=O)cc1Cl,78%
19,CCc1ccc(CN(Cc2ccco2)c2cnc(S(C)(=O)=O)nc2C(=O)Nc2c(C)cccc2C)cc1,36% (active)
20,CCC(=O)N1CCc2cc(CNC(=O)c3ccc(F)cc3)ccc21,73%
21,Cc1cccc(OCC(=O)Nc2nnc(S(=O)(=O)N3CCCCCC3)s2)c1,48% (active)
22,Cc1c(F)cccc1NC(=O)C1CCCN1S(=O)(=O)c1ccc(F)cc1 (centres undefined),72%
